A short description of assay [1]: inhibitors of TNFa-induced NFkB p65 translocation, primary screen, imaging, HUVEC, MLSMR starter and 10KST1 sets (AID 438;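 active means inhibition above 20% together with a positive visual image hit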;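 further: compound added about 3h40 before a 20 min TNFalpha stimulation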;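 on inhibition: signal is the nuclear over cytoplasmic p65 intensity ratio per well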). The following applies: HUVEC TNFa-induced p65 nuclear translocation; cell count: measured here: nuclei count (cytotoxicity indicator), at 2.08 µM; inhibition: at 2 µM, stronger effect = higher value, 0% TNFa-plus-vehicle, 100% no-TNFa wells.
A short description of assay [2]: reduction of polyQ htt aggregates in cells – imaging, exon1htt(103Q)mCFP cells, high-content imaging, primary screen (AID 483;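 active means visual image review flags a hit and inhibition of aggregation exceeds 20%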;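 further: compound exposure lasted 3 days before fixation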;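 on nuclei count: percent of the per-plate median nuclei count of sample wells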). The following applies: exon1htt(103Q)mCFP cell line, aggregate imaging, at 2 µM; inhibition of aggregation: stronger effect = higher value; nuclei count: measured here: cell count, toxicity.
A short description of assay [3]: endothelial E-selectin expression blockers – imaging, HUVEC, immunofluorescence, MLSMR starter and 10KST1 sets, primary screen (AID 487;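 active means visually confirmed hit in the image check and inhibition above 20%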;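 on inhibition: signal is fraction of cell area covered by stained E-selectin grains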;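 on nuclei count: 100% = median nuclei count of all wells on the same plate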). The following applies: HUVEC TNFalpha-induced E-selectin immunofluorescence imaging, at 2 µM; inhibition: stronger effect = higher value; nuclei count: measured here: cell number, toxicity.
Assay [4] concerns the target Voltage-gated potassium channel subunit beta-2 (Rattus norvegicus) (UniProt P62483). Briefly: inhibitors of rat Kvbeta2 reductase activity – biochemical, NADPH fluorescence, primary screen (AID 622;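 active means fluorescence slope higher than the sample average by over 3 SD, cut at about -0.22 in these data, passing the limit was not always enough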;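 further: slope of raw intensity against log time taken from 70 to 1610 s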). The following applies: recombinant KvBeta, 4-cyanobenzaldehyde reduction, at 10 µM, stronger effect = higher value.
The target is the same in assay [5]. Put plainly: enhancers of rat Kvbeta2 NADPH turnover – biochemical, NADPH fluorescence, primary screen (AID 623).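 Further: fluorescence intensity change per second fitted from 20 to 320 s.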 The following applies: Recombinant KvBeta, NADPH fluorescence decrease slope, 10 min; at 10 µM; stronger effect = lower value.
Assay [6] has as its target Alpha-2C adrenergic receptor (Homo sapiens) (UniProt P18825). Put plainly: compounds altering alpha2C-coupled GIRK flux – cell-based, HEK293 alpha2C/GIRK1/2, thallium flux, primary screen (AID 624;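 active means fluorescence slope after compound addition differing from the mean of all screened samples at 99.7% confidence, in either direction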;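 further: slope of fluorescence ratio to pre-addition baseline per second over 15 to 24 s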). The following applies: thallium flux BTC fluorescence, at 10 µM, actives lie on both sides.
Assay [7] is described as follows: blockers of RIG-like receptor reporter activation – cell-based, Sendai virus stimulus, luciferase, 10K MLSCN set, TLR/RLR signaling modifier project, primary screen (AID 602276;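 active means inhibition at or above 50% at 10 µM; inactive means inhibition below 50%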;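 further: firefly luciferase from ISG56 promoter only with Renilla not read in this screen; 0% = Sendai virus plus DMSO and 100% = medium plus DMSO without virus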). The following applies: HEK293 RL24 IRF3 luciferase reporter, at 10 µM, stronger effect = higher value.
Assay [8] can be described thus: TLR3 IRF3 reporter activation blockers – cell-based, poly I:C stimulus, luciferase, 10K MLSCN set, primary screen (AID 602277;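 active means inhibition of the reporter signal at or above 50%; inactive means inhibition below 50%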). The following applies: HEK293-TLR3 RL24 IRF3 luciferase reporter, at 10 µM, stronger effect = higher value. For orientation: In a reporter assay the amount or activity of a reporter protein is the signal.

The inhibition is the relative decrease from the control value, in per cent.

Calls of active or inactive are those of the source.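 How the source made its calls, unless noted: active means NADPH fluorescence slope more negative than the mean of all samples by about 3 SD, 99.7% confidence; inactive means the rest.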

Chain of Voltage-gated potassium channel subunit beta-2 (Rattus norvegicus) (P62483 whole entry, looked up): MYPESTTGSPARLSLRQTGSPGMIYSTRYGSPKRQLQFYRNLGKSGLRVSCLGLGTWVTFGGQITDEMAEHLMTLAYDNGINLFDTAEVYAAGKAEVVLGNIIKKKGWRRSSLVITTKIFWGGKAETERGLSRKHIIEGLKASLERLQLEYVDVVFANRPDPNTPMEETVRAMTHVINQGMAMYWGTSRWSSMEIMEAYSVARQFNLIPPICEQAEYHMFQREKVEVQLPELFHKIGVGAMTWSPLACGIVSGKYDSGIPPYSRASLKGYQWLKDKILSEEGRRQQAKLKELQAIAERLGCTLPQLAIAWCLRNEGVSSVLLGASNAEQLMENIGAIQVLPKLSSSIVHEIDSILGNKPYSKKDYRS
Chain of Alpha-2C adrenergic receptor (Homo sapiens) (P18825 whole entry, looked up): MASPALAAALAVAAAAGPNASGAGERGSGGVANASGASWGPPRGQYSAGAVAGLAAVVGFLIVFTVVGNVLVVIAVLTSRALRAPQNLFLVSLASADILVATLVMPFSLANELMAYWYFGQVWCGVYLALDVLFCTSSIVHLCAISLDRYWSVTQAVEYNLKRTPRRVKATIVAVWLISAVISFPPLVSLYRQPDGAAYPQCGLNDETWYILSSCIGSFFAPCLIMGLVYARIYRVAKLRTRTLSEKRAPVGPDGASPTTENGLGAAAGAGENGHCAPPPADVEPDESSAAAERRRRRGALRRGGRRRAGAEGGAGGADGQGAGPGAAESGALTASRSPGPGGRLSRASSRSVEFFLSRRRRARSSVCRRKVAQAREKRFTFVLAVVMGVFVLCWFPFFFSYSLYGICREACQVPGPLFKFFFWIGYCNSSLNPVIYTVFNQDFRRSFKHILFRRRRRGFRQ

As to `Cc1cccc(C2CC(c3ccccc3)Nc3nc(N)nn32)c1` (centres undefined), in assay [1], the cell count turned out to be 626. For the same compound, the inhibition in assay [1] is -3.4% (inactive); in assay [3] it was -47.9% (inactive); in assay [7], 9.21% (inactive); in assay [8], 18.7% (inactive). Also, in assay [2], the inhibition of aggregation was 7.7% (inactive). Also, the nuclei count in assay [2] turned out to be 114%; in assay [3], 120%. Moreover, in assay [4], the fluorescence slope is -0.517 (inactive). The NADPH fluorescence slope in assay [5] is -5.7e-06 (inactive). In addition, the slope in assay [6] is 0.00697 (inactive).

For the compound `CCNCC(O)COCC(O)CNCC` (centres undefined), the cell count in assay [1] is 493. Moreover, the inhibition in assay [1] was -5.5% (inactive); in assay [3] it was 4.5% (inactive); in assay [7], 13.1% (inactive); in assay [8], 21.4% (inactive). Further, in assay [2], the inhibition of aggregation was -14.4% (inactive). Besides, the values for the nuclei count in assay [2] and in assay [3] were 84.2% and 117%, respectively. The fluorescence slope in assay [4] was -0.256 (inactive). Moreover, in assay [5], the NADPH fluorescence slope was 8.5e-06 (inactive). The slope in assay [6] is 0.0061 (inactive).

For `O=C(NCc1ccc2c(c1)OCO2)C1CCC(CNS(=O)(=O)c2ccccc2)CC1` (centres undefined), the cell count in assay [1] is 316. The inhibition in assay [1] is 8.9% (inactive); in assay [3], -4.9% (inactive); in assay [7], 11.6% (inactive); in assay [8], 26.6% (inactive). Also, the inhibition of aggregation in assay [2] is -31.1% (inactive). Moreover, the results for the nuclei count in assay [2] and in assay [3] were 111% and 116%, respectively. Further, the fluorescence slope in assay [4] is -0.489 (inactive). For the same compound, the NADPH fluorescence slope in assay [5] is 1.3e-05 (inactive). The slope in assay [6] is 0.00655 (inactive).

As to `O=S(=O)(c1ccc(-c2csc(-c3cccnc3)n2)cc1)N1CCCCC1`, the cell count in assay [1] amounted to 372. Besides, the inhibition in assay [1] is -1.7% (inactive); in assay [3], -30.5% (inactive); in assay [7], -0.353% (inactive); in assay [8] it was -37.2% (inactive). In addition, the inhibition of aggregation in assay [2] is -2% (inactive). Also, the nuclei count amounted to 102% in assay [2] and 116% in assay [3]. The fluorescence slope in assay [4] was -0.604 (inactive). Besides, the NADPH fluorescence slope in assay [5] is -9e-06 (inactive). The slope in assay [6] was 0.0051 (inactive).

In the case of `Cc1sc(NC(=O)CSc2nc(N)n(CC(=O)c3ccccc3)n2)c(C#N)c1C`, in assay [1], the cell count was 403. Further, the inhibition in assay [1] was -0.8% (inactive); in assay [3], -61.6% (inactive); in assay [7], -14.5% (inactive); in assay [8], -21.2% (inactive). In addition, in assay [2], the inhibition of aggregation was -21.4% (inactive). Moreover, the nuclei count in assay [2] and in assay [3] was 111% each time. In addition, the fluorescence slope in assay [4] was -0.612 (inactive). For the same compound, in assay [5], the NADPH fluorescence slope is -2.1e-05 (inactive). For the same compound, in assay [6], the slope was 0.00622 (inactive).

For `Cc1cc(Cl)cc2c1NC(=O)[C@]21[C@@H]2C(=O)N(Cc3ccccc3)C(=O)[C@@H]2[C@@H]2CCCN21`, in assay [1], the cell count came to 556. The inhibition in assay [1] is -18.1% (inactive); in assay [3] it was -65.1% (inactive); in assay [7] it was 15.5% (inactive); in assay [8], 27.9% (inactive). Also, the inhibition of aggregation in assay [2] was -7.5% (inactive). The nuclei count worked out at 115% in assay [2] and 107% in assay [3]. In assay [4], the fluorescence slope was -0.619 (inactive). The NADPH fluorescence slope in assay [5] is -3.2e-05 (inactive). In assay [6], the slope is 0.00523 (inactive).

For `Cc1cccc(-n2ncc3c(N(CCO)CCO)ncnc32)c1`, the cell count in assay [1] came out at 635. Also, the inhibition was 1.4% (inactive) in assay [1], -35.6% (inactive) in assay [3], -28.4% (inactive) in assay [7] and -84.3% (inactive) in assay [8]. The inhibition of aggregation in assay [2] was -5% (inactive). In addition, the nuclei count turned out to be 53.9% in assay [2] and 125% in assay [3]. The fluorescence slope in assay [4] is -0.513 (inactive). The NADPH fluorescence slope in assay [5] was -1.8e-05 (inactive). In addition, the slope in assay [6] is 0.00728 (inactive).

In the case of `Cc1ccc(C)c2[nH]c(=O)c(CCNC(=O)CC(C)(C)C)cc12`, the cell count in assay [1] is 650. Besides, the inhibition in assay [1] is -5.3% (inactive); in assay [3], 16.6% (inactive); in assay [7], 4.63% (inactive); in assay [8], 16.5% (inactive). The inhibition of aggregation in assay [2] is 33.1% (inactive). Besides, the nuclei count in assay [2] came to 63.8%; in assay [3] it was 90.8%. Moreover, the fluorescence slope in assay [4] was -0.557 (inactive). The NADPH fluorescence slope in assay [5] is -5.3e-05 (inactive). For the same compound, the slope in assay [6] is 0.00614 (inactive).

Consider `COc1ccc(C2CC(c3cccc(C)c3)n3ncnc3N2)cc1` (centres undefined), for which, in assay [1], the cell count is 595. Moreover, the inhibition in assay [1] was 5.1% (inactive); in assay [3], 4% (inactive); in assay [7], -16.2% (inactive); in assay [8], 2.59% (inactive). Besides, in assay [2], the inhibition of aggregation was 0% (inactive). For the same compound, the results for the nuclei count in assay [2] and in assay [3] were 97.8% and 111%, respectively. For the same compound, the fluorescence slope in assay [4] was -0.569 (inactive). Besides, the NADPH fluorescence slope in assay [5] is 1.9e-05 (inactive). For the same compound, in assay [6], the slope is 0.00625 (inactive).

As for `CCOc1ccc(Oc2nc(Nc3ccc(C)cc3)nc(N(C)C)n2)nn1`, the cell count in assay [1] turned out to be 619. The inhibition is -0.3% (inactive) in assay [1], -14.3% (inactive) in assay [3], -17.8% (inactive) in assay [7] and 1.23% (inactive) in assay [8]. In addition, the inhibition of aggregation in assay [2] was 25.8% (inactive). For the same compound, the results for the nuclei count in assay [2] and in assay [3] were 71.1% and 106%, respectively. For the same compound, the fluorescence slope in assay [4] was -0.491 (inactive). Further, the NADPH fluorescence slope in assay [5] was -4.9e-05 (inactive). The slope in assay [6] is 0.00543 (inactive).

With `CC(=O)c1ccccc1OCCn1nnc(-c2ccc(C)cc2)n1`, the cell count in assay [1] was 556. The inhibition in assay [1] was -13.7% (inactive); in assay [3], -24.2% (inactive); in assay [7] it was 12.9% (inactive); in assay [8], 14% (inactive). Further, the inhibition of aggregation in assay [2] is -20.1% (inactive). The nuclei count in assay [2] was 106%; in assay [3], 109%. In assay [4], the fluorescence slope was -0.487 (inactive). In addition, the NADPH fluorescence slope in assay [5] was -5.6e-05 (inactive). Moreover, the slope in assay [6] is 0.0055 (inactive).

As for `O=C(c1ccccc1)N1CCN(Cc2ccccc2Br)CC1`, in assay [1], the cell count amounted to 234. For the same compound, the inhibition in assay [1] was -2.5% (inactive); in assay [3] it was -25.8% (inactive); in assay [7] it was 9.36% (inactive); in assay [8], 4.59% (inactive). In addition, the inhibition of aggregation in assay [2] is 23.9% (inactive). Besides, the nuclei count was 77.4% in assay [2] and 96.1% in assay [3]. In addition, in assay [4], the fluorescence slope is -0.428 (inactive). The NADPH fluorescence slope in assay [5] was -4.5e-05 (inactive). Also, the slope in assay [6] was 0.00425 (inactive).

With `CC(=O)c1ccc(-c2nc3ccccc3n2C)o1`, the cell count in assay [1] came out at 365. Moreover, the inhibition in assay [1] was 4.7% (inactive); in assay [3] it was -11.8% (inactive); in assay [7], -22.8% (inactive); in assay [8], -73.6% (inactive). In addition, the inhibition of aggregation in assay [2] is -13.2% (inactive). Further, the nuclei count in assay [2] came out at 105%; in assay [3] it was 108%. The fluorescence slope in assay [4] is -0.0212 (active). Also, the NADPH fluorescence slope in assay [5] was 5.6e-07 (inactive). The slope in assay [6] was 0.00571 (inactive).

In the case of `O=C1CN(Cc2ccccc2)C(=NCc2ccco2)S1`, the cell count in assay [1] was determined as 446. Further, the inhibition in assay [1] was 3.4% (inactive); in assay [3], 13.6% (inactive); in assay [7], 8.96% (inactive); in assay [8], 30.9% (inactive). In assay [2], the inhibition of aggregation was -5.3% (inactive). Further, the nuclei count in assay [2] stood at 99.8%; in assay [3], 97.4%. Further, the fluorescence slope in assay [4] was -0.451 (inactive). Besides, the NADPH fluorescence slope in assay [5] was -2.2e-05 (inactive). In addition, the slope in assay [6] was 0.00487 (inactive).

The values above are taken from PubChem BioAssay.
